Compounds without any hit were thinned out: in the full panel of roughly 83,000, 20% have a hit.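 Plates (96-well) were seeded with cells, treated with compound at one concentration, and incubated for 48 hours before percent growth was determined.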 The source made the active and inactive calls. How the source made its calls: active means growth percent below 10; inactive means the rest.
Assays:
Experiment in all cases: NCI-60 one-dose screen, 48 h (100 = growth as untreated, 0 = no growth, -100 = all killed)
Details in all cases: 10 µM unless noted
SR leukemia = test system: SR leukemia
RPMI-8226 leukemia = test system: RPMI-8226 leukemia
OVCAR-8 ovarian = test system: OVCAR-8 ovarian
OVCAR-5 ovarian = test system: OVCAR-5 ovarian
OVCAR-4 ovarian = test system: OVCAR-4 ovarian
SK-OV-3 ovarian = test system: SK-OV-3 ovarian
IGROV1 ovarian = test system: IGROV1 ovarian
OVCAR-3 ovarian = test system: OVCAR-3 ovarian
HS 578T breast = test system: HS 578T breast
NCI/ADR-RES ovarian = test system: NCI/ADR-RES ovarian
T-47D breast = test system: T-47D breast
BT-549 breast = test system: BT-549 breast
MDA-MB-435 melanoma = test system: MDA-MB-435 melanoma
SW-620 colon = test system: SW-620 colon
MCF7 breast = test system: MCF7 breast
HCT-116 colon = test system: HCT-116 colon
HCC-2998 colon = test system: HCC-2998 colon
KM12 colon = test system: KM12 colon

Measured: growth

Cc1ccc(NC(=O)c2ccc(CN3CCOCC3)c(C(F)(F)F)c2)cc1Oc1ccc(-c2[nH]nc3ncnc(N)c23)cc1
inactive: SR leukemia 55.5% | RPMI-8226 leukemia 44.6% | OVCAR-8 ovarian 70.9% | OVCAR-5 ovarian 72% | OVCAR-4 ovarian 72.7% | SK-OV-3 ovarian 71.6% | IGROV1 ovarian 74.2% | OVCAR-3 ovarian 93.2% | HS 578T breast 62.8% | NCI/ADR-RES ovarian 87.9% | T-47D breast 11% | BT-549 breast 66.8% | MDA-MB-435 melanoma 47.7% | SW-620 colon 110% | MCF7 breast 55.8% | HCT-116 colon 55.4% | HCC-2998 colon 75.2% | KM12 colon 25.4%

N=c1c2cc(-c3ccccc3)oc2ncn1/N=C/c1ccc(Cl)cc1
inactive: SR leukemia 35.3% | RPMI-8226 leukemia 80.9% | OVCAR-8 ovarian 95.7% | OVCAR-5 ovarian 51.7% | OVCAR-4 ovarian 17.1% | SK-OV-3 ovarian 99.7% | IGROV1 ovarian 53.5% | HS 578T breast 81.7% | NCI/ADR-RES ovarian 49.6% | T-47D breast 81% | BT-549 breast 105% | MDA-MB-435 melanoma 72.6% | SW-620 colon 29.5% | MCF7 breast 70.8% | HCT-116 colon 66.6% | HCC-2998 colon 102% | KM12 colon 31%
active: OVCAR-3 ovarian 6.82%

Cc1ccc(-n2cc(/C=N/NC(=O)c3ccncc3)c(-c3ccc(S(C)(=O)=O)cc3)n2)cc1
inactive: SR leukemia 63.5% | RPMI-8226 leukemia 96.5% | OVCAR-8 ovarian 98.7% | OVCAR-5 ovarian 103% | OVCAR-4 ovarian 102% | SK-OV-3 ovarian 96.1% | IGROV1 ovarian 77.8% | OVCAR-3 ovarian 82.3% | HS 578T breast 90.3% | NCI/ADR-RES ovarian 51.7% | T-47D breast 93.1% | BT-549 breast 74.1% | MDA-MB-435 melanoma 23.6% | SW-620 colon 64.6% | MCF7 breast 72.2% | HCT-116 colon 61.1% | HCC-2998 colon 98.1% | KM12 colon 58%

NC(=O)c1cccc(C#CCNC[C@H]2C[C@@H](n3ccc4c(Cl)ncnc43)[C@H](O)[C@@H]2O)c1
active: MDA-MB-435 melanoma -89.6%
inactive: SR leukemia 112% | RPMI-8226 leukemia 110% | OVCAR-8 ovarian 101% | OVCAR-5 ovarian 98.4% | OVCAR-4 ovarian 111% | SK-OV-3 ovarian 105% | IGROV1 ovarian 101% | OVCAR-3 ovarian 113% | HS 578T breast 101% | NCI/ADR-RES ovarian 106% | T-47D breast 96.6% | BT-549 breast 102% | SW-620 colon 104% | MCF7 breast 96.5% | HCT-116 colon 104% | HCC-2998 colon 107% | KM12 colon 106%

CC1=CC(=O)C2=C(C)CC(OC(=O)CCc3ccccc3)[C@@H]3[C@H](OC(=O)[C@@H]3C)[C@@H]12 (stereo partly specified)
inactive: SR leukemia 86.8% | RPMI-8226 leukemia 74.7% | OVCAR-8 ovarian 96.8% | OVCAR-5 ovarian 95.9% | OVCAR-4 ovarian 91.6% | SK-OV-3 ovarian 91.6% | IGROV1 ovarian 82.7% | OVCAR-3 ovarian 98.6% | HS 578T breast 104% | NCI/ADR-RES ovarian 98.2% | T-47D breast 96.5% | BT-549 breast 98.9% | MDA-MB-435 melanoma 93.3% | SW-620 colon 96.7% | MCF7 breast 83.9% | HCT-116 colon 69.2% | HCC-2998 colon 102% | KM12 colon 91.2%

COc1ccc(-c2cc(-c3ccc(Cl)cc3)c(C#N)c(=O)n2Cc2ccc(C(=O)O)cc2)cc1
inactive: SR leukemia 28.9% | RPMI-8226 leukemia 79.9% | OVCAR-8 ovarian 99% | OVCAR-5 ovarian 105% | OVCAR-4 ovarian 88.6% | SK-OV-3 ovarian 114% | IGROV1 ovarian 96.9% | HS 578T breast 31.9% | NCI/ADR-RES ovarian 83.6% | T-47D breast 48.7% | BT-549 breast 62.8% | MDA-MB-435 melanoma 21.1% | SW-620 colon 94.8% | MCF7 breast 33.3% | HCT-116 colon 77.7% | HCC-2998 colon 95.6% | KM12 colon 43.2%
active: OVCAR-3 ovarian 6.02%

O=S(=O)(NCCCNc1nccc(-n2cnc3ccccc32)n1)c1ccc(C(F)(F)F)cc1
inactive: SR leukemia 75.4% | RPMI-8226 leukemia 69.7% | OVCAR-8 ovarian 82.5% | OVCAR-5 ovarian 96.3% | OVCAR-4 ovarian 66.7% | SK-OV-3 ovarian 92.5% | IGROV1 ovarian 98.1% | OVCAR-3 ovarian 96.8% | HS 578T breast 78.3% | NCI/ADR-RES ovarian 81.1% | T-47D breast 44.7% | BT-549 breast 88.2% | MDA-MB-435 melanoma 93.4% | SW-620 colon 106% | MCF7 breast 83.4% | HCT-116 colon 75.9% | HCC-2998 colon 112% | KM12 colon 79.8%

C[C@H]1c2[nH]c3ccccc3c2C[C@H]2C(=O)N(CCCCCCC(=O)NO)CC(=O)N21
inactive: SR leukemia 30.8% | RPMI-8226 leukemia 73.8% | OVCAR-8 ovarian 64.5% | OVCAR-5 ovarian 80.7% | OVCAR-4 ovarian 97.1% | SK-OV-3 ovarian 101% | IGROV1 ovarian 93% | OVCAR-3 ovarian 79.9% | HS 578T breast 66.7% | NCI/ADR-RES ovarian 106% | T-47D breast 61% | BT-549 breast 96.5% | MDA-MB-435 melanoma 84% | SW-620 colon 80.5% | MCF7 breast 70.8% | HCT-116 colon 72.8% | HCC-2998 colon 114% | KM12 colon 84.1%

Cc1ccc(-c2nnc(SCc3ccc(O)c4ncccc34)o2)cc1
inactive: SR leukemia 32.8% | RPMI-8226 leukemia 12.8% | OVCAR-8 ovarian 12.2% | OVCAR-5 ovarian 58.2% | OVCAR-4 ovarian 15.8% | SK-OV-3 ovarian 14.1% | IGROV1 ovarian 13.7% | OVCAR-3 ovarian 28.4% | HS 578T breast 15.5% | NCI/ADR-RES ovarian 10.7% | T-47D breast 13.4% | BT-549 breast 30% | MDA-MB-435 melanoma 17.7% | SW-620 colon 14.1% | MCF7 breast 10.6% | HCT-116 colon 18.5% | HCC-2998 colon 34.4% | KM12 colon 11.4%

Cn1ccnc1C(=O)/C=C/c1ccc(CNC(=O)c2ccc(Cl)cc2)cc1
active: SR leukemia 4.17% | RPMI-8226 leukemia -13.7% | SW-620 colon 9.22% | HCT-116 colon -1.09% | KM12 colon 9.07%
inactive: OVCAR-8 ovarian 24.6% | OVCAR-5 ovarian 11% | OVCAR-4 ovarian 37.9% | SK-OV-3 ovarian 43.1% | IGROV1 ovarian 12.2% | OVCAR-3 ovarian 17% | HS 578T breast 28.1% | NCI/ADR-RES ovarian 10.4% | T-47D breast 34% | BT-549 breast 16.5% | MDA-MB-435 melanoma 22.6% | MCF7 breast 10.5% | HCC-2998 colon 13.1%

O=S(=O)(Oc1ccc(-c2nnc(Nc3ccccc3)s2)cc1)C(F)(F)C(F)(F)C(F)(F)C(F)(F)C(F)(F)C(F)(F)F
inactive: SR leukemia 19.5% | RPMI-8226 leukemia 105% | OVCAR-8 ovarian 107% | OVCAR-5 ovarian 93.3% | OVCAR-4 ovarian 107% | SK-OV-3 ovarian 108% | IGROV1 ovarian 107% | OVCAR-3 ovarian 108% | HS 578T breast 98.4% | NCI/ADR-RES ovarian 103% | T-47D breast 104% | BT-549 breast 112% | MDA-MB-435 melanoma 103% | SW-620 colon 103% | MCF7 breast 90.7% | HCT-116 colon 109% | HCC-2998 colon 105% | KM12 colon 102%

Cn1cc(-c2nc(N)nnc2-c2c[nH]c3ccccc23)c2cc(Br)ccc21
inactive: SR leukemia 26.7% | RPMI-8226 leukemia 12.9% | OVCAR-8 ovarian 33% | OVCAR-5 ovarian 55.1% | OVCAR-4 ovarian 74.1% | SK-OV-3 ovarian 29.7% | IGROV1 ovarian 30.5% | OVCAR-3 ovarian 16.9% | NCI/ADR-RES ovarian 20.2% | T-47D breast 31.2% | BT-549 breast 32.9% | SW-620 colon 18.2% | MCF7 breast 18.1% | HCT-116 colon 20.3% | HCC-2998 colon 57.6% | KM12 colon 18.1%
active: HS 578T breast 2.13% | MDA-MB-435 melanoma -37.6%

C=CCn1c(SCC(=O)Nc2ccc(C(=O)/C=C/c3ccc(C)cc3)cc2)nnc1-c1c[nH]c2ccccc12
active: HCT-116 colon -2.08%
inactive: SR leukemia 71.7% | RPMI-8226 leukemia 34.9% | OVCAR-8 ovarian 90.9% | OVCAR-5 ovarian 99.6% | OVCAR-4 ovarian 81.3% | SK-OV-3 ovarian 105% | IGROV1 ovarian 78.4% | OVCAR-3 ovarian 99.4% | HS 578T breast 96.9% | NCI/ADR-RES ovarian 98.4% | T-47D breast 70% | BT-549 breast 107% | MDA-MB-435 melanoma 96.7% | SW-620 colon 96.9% | MCF7 breast 20.2% | HCC-2998 colon 102% | KM12 colon 96.6%

Cn1ccnc1C(=O)/C=C/c1ccc(CNC(=O)c2c(F)c(F)c(F)c(F)c2F)cc1
active: RPMI-8226 leukemia 9.9% | HCT-116 colon 4.78%
inactive: SR leukemia 12.8% | OVCAR-8 ovarian 90.1% | OVCAR-5 ovarian 94.9% | OVCAR-4 ovarian 95.4% | SK-OV-3 ovarian 105% | IGROV1 ovarian 31.7% | OVCAR-3 ovarian 14.8% | HS 578T breast 86.9% | NCI/ADR-RES ovarian 49.1% | T-47D breast 41.4% | BT-549 breast 74.1% | MDA-MB-435 melanoma 64.7% | SW-620 colon 38.2% | MCF7 breast 19.4% | HCC-2998 colon 90.7% | KM12 colon 23.2%

CN1CCN(Cc2ccc(NC(=O)c3cncc(C#Cc4cnc5ccc(OCC(C)(C)O)nn45)c3)cc2C(F)(F)F)CC1
inactive: NCI/ADR-RES ovarian 33.9%
active: SR leukemia -7.52% | RPMI-8226 leukemia -27.6% | OVCAR-8 ovarian 6.58% | OVCAR-5 ovarian -3.05% | OVCAR-4 ovarian -2.05% | SK-OV-3 ovarian -13.3% | IGROV1 ovarian -17.3% | OVCAR-3 ovarian -56.5% | HS 578T breast -36.9% | T-47D breast -17.6% | BT-549 breast -20.1% | MDA-MB-435 melanoma -86.8% | SW-620 colon -16.1% | MCF7 breast -66.3% | HCT-116 colon -51% | HCC-2998 colon -34.3% | KM12 colon 1.72%

O=S(=O)(NCCNc1nccc(-n2cnc3ccccc32)n1)c1ccc(Br)cc1
inactive: SR leukemia 75.1% | RPMI-8226 leukemia 79.7% | OVCAR-8 ovarian 95.6% | OVCAR-5 ovarian 94% | OVCAR-4 ovarian 82.2% | SK-OV-3 ovarian 99.9% | IGROV1 ovarian 90.7% | OVCAR-3 ovarian 103% | HS 578T breast 85.7% | NCI/ADR-RES ovarian 97.6% | T-47D breast 59.1% | BT-549 breast 115% | MDA-MB-435 melanoma 108% | SW-620 colon 110% | MCF7 breast 78.4% | HCT-116 colon 99.8% | HCC-2998 colon 103% | KM12 colon 85.4%

CCN(CC)c1ccc2c(c1)Oc1nc(N)c(C#N)c(N)c1C2Sc1ccc(F)cc1 (stereo unspecified)
inactive: BT-549 breast 56.1%
active: SR leukemia -9.13% | RPMI-8226 leukemia -25.7% | OVCAR-8 ovarian -31.1% | OVCAR-5 ovarian -92.5% | OVCAR-4 ovarian -29.3% | SK-OV-3 ovarian -7.03% | IGROV1 ovarian -77.9% | OVCAR-3 ovarian -69.4% | HS 578T breast -4.5% | NCI/ADR-RES ovarian -9.25% | T-47D breast -35% | MDA-MB-435 melanoma -17.5% | SW-620 colon -80.2% | MCF7 breast -85.5% | HCT-116 colon -81.4% | HCC-2998 colon -90.9% | KM12 colon -74.1%
